# Lassa entry inh: inhibitors of Lassa virus binding or cell entry; Lassa virus pseudotype entry inhibition, cell reporter; Potency, µM (top dose mostly 37.9 µM), for the others: at the top dose activity change, negative = inhibition, usual class: inhibitors; 300,000 compounds, 1.2% hits; AID 540256; calls by dose curve; tested in HEK293 cells; note: potency is the fitted concentration of half-maximal effect; nearly all actives have a fitted effect of over 50% in size
# HCV inhibitor: blocks hepatitis C virus. 340,000 compounds, 3.4% hits. Huh7.5.1 HCVcc-Cre infection, luciferase reporter, 44 h. AID 651820. Potency, µM (highest dose often 41.8 µM), without a hit: at the highest dose activity change, negative = inhibition, hits mostly inhibitors; active = well fitted inhibition curve with a large enough effect; inconclusive = small, poorly fitted or top-dose-only effect, or another doubt; inactive = no such curve, though single readings can be large or run the other way; note: potency is the fitted concentration of half-maximal effect
#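 Compounds are dispensed onto cells plated 4 h earlier at 1,000 per well, with HCVcc-Cre virus (about 0.5 moi) added next. Following 44 h of culture, luminescent signal is measured for 15 sec after 15 min with substrate at room temperature.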
# HCMV inh: blocks human cytomegalovirus replication | HFF cells, HCMV-luciferase reporter, 72 h; hits give low values | activity change, negative = inhibition, % at 57.5 µM | 410,000 compounds, 4.5% hits | AID 1259415; in the data active = activity change below about -60%; inconclusive = no clear call, values can overlap the other calls; inactive = above about -39%
#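 Cell-based, HFFs, 1000 cells/well, 16 h 37C; cpds in DMSO + HCMV-luc, MOI 1 PFU/cell; 72 h 37C; OneGlo luminescence after 5 min RT; norm. to buffer vs Salinomycin 10uM.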
# FMDV antiviral: antivirals against foot and mouth disease virus | FMDV antiviral cell-based qHTS | Potency, µM (titrated, usually from 57.9 µM), without a hit: at the top dose activity change, negative = inhibition, most hits filed as inhibitors | 410,000 compounds, 1.2% hits; calls by dose curve; tested in HEK293T cells; note: read-out not given here; potency is the fitted concentration of half-maximal effect; nearly all actives have a fitted effect of over 45% in size
# Marburg entry inh: Marburg virus entry inhibition; Marburg virus pseudotyped entry inhibition, cell reporter; Potency, µM (titrated, usually from 37.8 µM), without a hit: at the highest dose activity change, negative = inhibition, most hits filed as inhibitors; 300,000 compounds, 1.8% hits; AID 540276; calls by dose curve; tested in HEK293 cells; note: potency is the fitted concentration of half-maximal effect
# * marks the source's active call; other numbers are inactive results; ? = inconclusive; . = not tested or not shown; [ ] = dose if it differs, or a comment. In the library only some 7.9% were active in any assay of this set; here they are far more common. % is set by controls: 0 for no effect and ±100 for the full control effect.
SMILES,Lassa entry inh,HCV inhibitor,HCMV inh,FMDV antiviral,Marburg entry inh
Cc1ccccc1C(=O)N1CCC(C(=O)Nc2ccc(S(=O)(=O)N3CCCCC3)cc2)CC1,?,13µM*,-9,?,-30%
C=CCOc1c(Cl)cc(C2NC(=O)NC(C)=C2C(=O)OC)cc1Cl (stereo not given),-26%,11µM*,-20,.,-9%
Cc1c2c(=O)n(-c3nc4ccccc4s3)nc-2cc(O)n1Cc1ccccc1,.,4%,.,7.1µM*,.
C=CCSC1=C(C#N)C(c2ccccc2Cl)C(C(=O)c2cccs2)C(O)(C(F)(F)F)N1 (stereo not given),-2%,?,-70*,-23%,?
CN(C)c1cc[n+](CC(=O)N2c3ccccc3Sc3ccccc32)cc1,-19%,-23%,-84*,-21%,-19%
CCOc1ccccc1-c1ccc(C(=O)NCc2ccc(Cl)cc2)o1,?,.,13,.,.
Cc1ccc2c(c1)N(C)/C(=C/c1cccc[n+]1CCO)S2,.,?,-97*,?,.
Cc1cc(C)c(S(=O)(=O)NCc2ccncc2)c(C)c1,?,?,-84*,-2%,?
CC(=O)c1cc2c(cc1NS(=O)(=O)c1ccc(F)cc1)OCO2,.,-9%,?,-2%,-4%[46.1 µM]
Fc1ccc(NC(=S)Nc2cccc(Cl)c2)cc1,-2%,?,-73*,41%,3%
CCCc1sc(N/N=C/c2ccccn2)nc1-c1ccc(Br)cc1,5.2µM*,3.2µM*,-98*,-1%,?
CCn1c(C)c(C)c2cc(C(=O)NCc3cccc(C)c3)ccc21,-26%[46.1 µM],.,0,7%,.
O=C(O)CN(c1cccc(C(F)(F)F)c1)S(=O)(=O)c1ccccc1,-1%,14%,5,6%,14%[46.1 µM]
CCOC(=O)c1c(C)nc2c(c1-c1ccccc1)C(=O)c1ccccc1-2,?,?,-101*,7%,?
CCC(C)c1ccc(C(C)NC(=S)NCc2ccc(F)cc2)cc1 (stereo not given),?,7.1µM*,-67*,?,?
N#Cc1ccccc1NC(=O)C1SC(=Nc2ccccc2)C(C(=O)Nc2ccc(Cl)cc2)=C1N (stereo not given),?,10µM*,25,0%,-5%[46.1 µM]
CCN(CC)S(=O)(=O)c1ccc2oc(C(=O)Nc3ccc(Br)cc3F)c(C)c2c1,3%[46.1 µM],.,-4,-27%,.
COc1cc(O)c2c(c1)C(=O)c1cc(C)cc(O)c1C2=O,.,.,.,1%,.
CSCCC(NC(=O)c1ccco1)C(=O)NNC(=O)c1n[nH]c(=O)c2ccccc12 (stereo not given),.,5%,-5,-13%,.
O=C(CN1CCOCC1)N/N=C/c1ccco1,15%,0%,-20,12%,?
COc1cccc(C(=O)Nc2ccccc2OCc2cc(=O)n3cc(C)ccc3n2)c1,-2%[46.1 µM],.,2,-20%,.
O=C(NCCOc1ccccc1)c1ccccc1Cl,?,1%,?,5%,?
Cc1cc(CC(=O)O)c(C)n1-c1ccc(Cl)cc1,.,.,1,.,.
CCN(c1ccccc1)S(=O)(=O)c1ccc(C(=O)N2CCN(c3ccccc3)CC2)cc1,7.9µM*,?,5,-22%,?
CC(C)(C)NC(=O)c1ccc2nc(CCc3ccccc3)oc2c1,-10%[46.1 µM],.,40,27%,.
SMILES,Lassa entry inh,HCV inhibitor,HCMV inh,FMDV antiviral,Marburg entry inh
CCOc1ccc(N2CC(c3nc4ccccc4n3CCCOc3ccccc3)CC2=O)cc1 (stereo not given),?,.,-38,?,-46%[46.1 µM]
Cc1cccc(N2CCN(C(=O)CC(NC(=O)c3ccccc3Cl)c3ccccc3)CC2)c1C (stereo not given),?,-1%,?,-10%,12µM*
O=Cc1c(Sc2ccccn2)nc2ccccn2c1=O,-18%,35µM*,149,?,1%
COc1ccc(S(=O)(=O)N(CCO)c2ccccc2CN(C)C/C=C/c2ccc(Cl)cc2)cc1,.,.,.,-21%,.
O=c1c2ccc(Cl)cc2nc(-c2cccc(C(F)(F)F)c2)n1O,2.5µM*,?,-103*,?,?
CCOc1ccc(-c2cc(C(=O)NCCCOC)c3c(-c4ccc(CC)cc4)[nH]nc3n2)cc1,-5%[46.1 µM],.,-21,9%,.
O=C(C1=NNCC1c1ccccc1)C1CO1 (stereo not given),-16%,11%,-69*,-25%,-32%
CN(C)S(=O)(=O)N(CC(=O)Nc1ccc(Br)cc1F)c1ccccc1,-23%[46.1 µM],.,-5,-13%,?
CCn1c(=O)c2cc(C(=O)NCCCN(C)Cc3ccccc3)sc2c2ccccc21,19%[46.1 µM],.,-70*,-28%,?
CC(=O)SC1CC2=CC(=O)CCC2(C)C2CCC3(C)C(CCC34CCC(=O)O4)C12 (stereo not given),19%[46.1 µM],?,-63*,-15%,17%[46.1 µM]
Cc1ccc(CNC(=O)CSCc2ccccc2)cc1,10%,6%,7,28%,2%
O=C(NC1CCCCC1)N(Cc1cc2cc3c(cc2[nH]c1=O)OCCO3)C1CCCCC1,11%,11µM*,-80*,-3%,?
O=P1(O)Cc2ccccc2-c2ccccc21,-3%,29%,14,-8%,23%
COc1ccc(CCNC(=O)CNCCc2ccc(F)cc2)cc1,.,-13%,-18,-23%,.
CC(C)(C)NC(=O)CSc1nc2ccc(NC(=O)CSc3nnc(N)s3)cc2s1,3%,13µM*,6,28µM*,?
Cc1ccc(C2=NN(C(=O)CCl)C(c3cccs3)C2)o1 (stereo not given),?,?,-100*,14µM*,?
C=CCN1C(=O)CC[C@@]23C1=NC(C(=O)OC)=C(C(=O)OC)[C@@H]2N(C)c1ccccc13,.,.,.,.,14%[14.2 µM]
O=C(O)c1ccc(N/N=C/c2ccncc2)cc1,.,15%,-1,31%,.
O=C(Nc1cccc(S(=O)(=O)N2CCCCC2)c1)c1ccc(Cl)nc1,.,?,?,14µM*,.
O=C(NCC(c1ccco1)N1CCCC1)c1cc2cc(Cl)ccc2o1 (stereo not given),0%,13µM*,-25,-1%,?
CC1=C(C(=O)OC2CCCC2)C(c2ccccc2C(F)(F)F)CC(=O)N1 (stereo not given),12%[46.1 µM],.,?,?,?
CCCCNC(=O)C1(C)CCN1C(=O)c1cc(F)ccc1C (stereo not given),.,.,-28,-5%,.
NC(=O)c1c(NC(=O)c2ccncc2)sc2c1CCCC2,.,13µM*,10,18%,.
Cc1cccc(NC(=O)CSc2nc3ccccc3nc2N2CCCCC2)c1,.,1%,-84*,0%,.
CCC(=NC(C)c1ccccc1)c1c(O)n(C)c(=O)n(C)c1=O (stereo not given),?,5.6µM*,?,13µM*,?
Cc1ccc(C(=O)Nc2ccc3c(c2)OCO3)cc1,?,?,30,-51%,?

# Bioassay records (PubChem BioAssay)
